About 83,000 compounds went through this panel and 20% of them were active in at least one assay; those are over-represented in the sample as a whole.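 Testing used 96-well plates and a 48-hour single-concentration exposure. Example: -40 means 40% of the starting cells died.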 Values without a mark were called inactive. Active and inactive are the calls of the source. The calls were made as follows: active = growth percent below 10; inactive = the rest.
Columns and labels:
Test in all cases: NCI-60 one-dose screen, 48 h (100 = growth as untreated, 0 = no growth, -100 = all killed)
Conditions in all cases: 10 µM
[1] = test system: NCI-H23 lung
[2] = test system: NCI-H226 lung
[3] = test system: NCI-H322M lung
[4] = test system: HOP-62 NSCLC
[5] = test system: NCI-H460 lung
[6] = test system: NCI-H522 lung
[7] = test system: A549/ATCC NSCLC
[8] = test system: 786-0 renal
[9] = test system: COLO 205 colon
[10] = test system: DU-145 prostate

Structure (SMILES) | growth [1] | growth [2] | growth [3] | growth [4] | growth [5] | growth [6] | growth [7] | growth [8] | growth [9] | growth [10]
COc1cc2cc3c(nc2cc1OC)CCN3Cc1ccc(NC(=O)Nc2cc(C(F)(F)F)cc(C(F)(F)F)c2)cc1 | 77.9% | 92.6% | 72.5% | 97.5% | 63.3% | 51.8% | 52.1% | 81.4% | 90% | 94.7%
COc1ccc(-c2cc(/C=C/C(=O)c3cc(OC)c(OC)c(OC)c3)[nH]n2)cc1OC | 47.2% | 63% | 1.57% (active) | -27% (active) | -45.7% (active) | -69.8% (active) | 20.8% | -57.9% (active) | -42.5% (active) | 0.588% (active)
Nc1c(C(=O)Nc2cccc(Br)c2)sc2nc3c(cc12)C(O)CCC3 (stereo not given) | 34.9% | 68.6% | 48.8% | 38.1% | 11.3% | -4.01% (active) | 30.1% | 45.1% | -1.49% (active) | -0.178% (active)
CCCCOc1ccc(NC(=O)Nc2nnc(C)s2)cc1 | 96.8% | 101% | 103% | 102% | 102% | -36.8% (active) | 41.4% | 93.5% | 120% | 120%
Cc1c(Cl)cccc1NC(=O)c1sc2nc3c(cc2c1N)C(=O)CCC3 | 16.4% | 55.8% | 27.8% | 34% | 4.71% (active) | -28.4% (active) | 16.7% | 37.7% | -30% (active) | -17.7% (active)
COC(=O)c1c(-c2ccccc2)csc1NC(=O)c1c(-c2ccccc2)noc1C | 61.4% | 49.6% | 56.6% | 52.1% | -15.3% (active) | 36.1% | -18.6% (active) | 24.1% | 60.6% | 39.7%
COc1cccc(C2C3=C(COC3=O)N(CCO)c3cc(OC)ccc32)c1 (stereo not given) | 26.3% | 0.496% (active) | 44% | 30.3% | 0.788% (active) | -34.8% (active) | 18% | 27.9% | -16.4% (active) | -4.6% (active)
CC/C(C)=C(\C)C(=O)O | 101% | 96.5% | 89.5% | 95% | 105% | 89.3% | 101% | 98.5% | 104% | 104%
CCN1CCC2(CC1)OC(c1ccccc1)C(c1ccccc1)O2 (stereo not given) | 106% | 96.6% | 133% | 114% | 118% | 116% | 105% | 92.7% | 106% | 115%
O=[N+]([O-])c1cccc(-c2ncc(-c3ccc(Cl)cc3Cl)[nH]2)c1 | 104% | 80% | 131% | 45.8% | 84.1% | -14% (active) | 94.4% | 66.8% | 89.4% | 40%
Cc1cc(C)c(NC(=O)c2sc3nc4c(cc3c2N)C(=O)CCC4)c(C)c1 | 33% | 77.1% | 56.3% | 36.9% | 6.43% (active) | -14.7% (active) | 23% | 30.4% | -6.14% (active) | 10%
COc1ccc(-c2nc(-c3nc4ccc(OC)cc4[nH]3)cc3c2[nH]c2ccccc23)cc1 | 55% | 65.3% | 48.2% | 53.9% | 2.46% (active) | 45.2% | 12.9% | 37.4% | 31.3% | 19.9%
Nc1ccccc1NC(=O)CCCCC(=O)Nc1ccc2c(c1)/C(=C/c1ccc[nH]1)C(=O)N2 | 89.6% | 52.2% | 63.3% | 83% | 73.9% | 37.5% | 92.9% | 90.2% | 87.4% | 70.7%
COc1ccc(/C=C/C(C)=N/OCC(=O)O)cc1 | 103% | 99.6% | 106% | 105% | 108% | 92.8% | 102% | 98.1% | 98.9% | 104%
CCN(CC)CCSCCCNc1c2ccc(Cl)cc2nc2ccc(OC)cc12 | -30.8% (active) | 48.7% | -35.6% (active) | -31.6% (active) | -39.7% (active) | -79.1% (active) | -29.5% (active) | -37.3% (active) | -82.9% (active) | 1.82% (active)
O=C(N/N=C/c1cc2ccccc2c2ccccc12)c1cc(O)c(O)c(O)c1 | 70.2% | 95.6% | 74.6% | 54.5% | 88.1% | -41.3% (active) | 94.4% | 82.6% | 72.7% | 75.8%
COc1cc(-c2cc(/C=C3\C(=O)Nc4ccccc43)[nH]n2)cc(OC)c1OC | 56% | 66.3% | 68.6% | 65% | 74.7% | 64.5% | 54.6% | 84.2% | 32.3% | 82.5%
COc1ccc(-c2cc(/C=C3\C(=O)Nc4ccc(Cl)cc43)[nH]n2)cc1OC | 101% | 85.5% | 70.6% | 97.7% | 79.9% | 89% | 89.5% | 102% | 89.7% | 76.4%
CSc1nc(=O)n(Cc2ccc(Cl)cc2)c(=O)[nH]1 | 100% | 108% | 127% | 92.1% | 108% | 90.7% | 99.1% | 101% | 104% | 104%
O=C(CC(NC(=O)OCc1ccccc1)C(=O)OCc1ccccc1)OCc1ccccc1 (stereo not given) | 106% | 106% | 99% | 94% | 101% | 89.2% | 99.3% | 106% | 99.1% | 111%
CCOC(=O)C(CSC(c1ccccc1)(c1ccccc1)c1ccccc1)NC(=O)C(CSC(c1ccccc1)(c1ccccc1)c1ccccc1)NC(c1ccccc1)(c1ccccc1)c1ccccc1 (stereo not given) | 116% | 93.5% | 101% | 101% | 106% | 99.4% | 95.1% | 104% | 112% | 115%
COc1ccc(-c2nn(-c3cccc(NC(=O)Nc4ccc(Cl)c(C(F)(F)F)c4)c3)cc2-c2ccncc2)cc1Cl | 9.49% (active) | 22.4% | 19.1% | 25.2% | 1.08% (active) | -8.34% (active) | 8.45% (active) | 19% | -33.3% (active) | 22.7%
O=[N+]([O-])c1cccc(N=Cc2ccc3c(c2)OCO3)c1 | 104% | 104% | 112% | 109% | 120% | 89.8% | 101% | 106% | 120% | 119%
CC(=O)CSC(C)=O | 108% | 99% | 104% | 101% | 103% | 105% | 99.6% | 102% | 119% | 117%
CCCCCCCNc1nc(C=O)ncc1-c1ccc(C(F)(F)F)cc1 | 99.8% | 98% | 84.4% | 101% | 103% | 80.1% | 96.4% | 97% | 95.8% | 106%
CC1=C(N2CCOCC2)C(N2CCOCC2)=C(C)C(=O)C1=O | 103% | 98.2% | 114% | 93.6% | 104% | 99.1% | 102% | 102% | 103% | 108%
COc1ccc(-c2nn(-c3cccc(NC(=O)c4ccc(Cl)c(Cl)c4)c3)cc2-c2ccncc2)cc1Cl | 94.9% | 83.5% | 83.6% | 94% | 79.4% | 33.3% | 70% | 80% | 86.2% | 92.1%
CCCC#CCN(CC)CC | 111% | 107% | 108% | 117% | 107% | 97.6% | 93.8% | 100% | 110% | 123%
